Screening data (PubChem)
Compounds with a hit are over-represented: about 6% of the library has one in this group of screens.
D3 ag – activates the human D3 dopamine receptor; D3R DiscoveRx beta-arrestin cells, luminescence, 90 min; max activation, %; P35462; 410,000 compounds, 0.58% hits; AID 652048; in the data active = max activation above about 30%; note: 0% is about no effect
Target sequence (P35462 whole entry, looked up): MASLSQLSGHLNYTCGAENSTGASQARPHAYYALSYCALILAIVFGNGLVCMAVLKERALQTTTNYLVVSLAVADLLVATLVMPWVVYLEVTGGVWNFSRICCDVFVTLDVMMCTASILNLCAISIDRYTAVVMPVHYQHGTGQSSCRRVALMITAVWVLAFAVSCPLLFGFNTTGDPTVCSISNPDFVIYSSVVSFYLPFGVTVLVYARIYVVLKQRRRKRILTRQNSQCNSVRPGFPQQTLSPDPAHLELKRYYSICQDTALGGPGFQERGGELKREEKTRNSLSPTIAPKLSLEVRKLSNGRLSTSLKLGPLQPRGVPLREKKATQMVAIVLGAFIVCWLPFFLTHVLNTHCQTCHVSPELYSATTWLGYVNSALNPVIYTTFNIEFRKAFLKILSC
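Cells at 1500/well, incubated overnight, then treated with pinned compounds (dopamine as control) for 90 min at 37 degrees C. DiscoveRx reagent added for 30 - 60 minutes at room temperature; luminescence read.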
D1 PAM – human D1 dopamine receptor positive modulation; HEK293 TREx D1 cells, calcium flux, dopamine EC20 potentiation; P21728; potentiation, % at 10 µM; AID 504651; 360,000 compounds, 0.036% hits; in the data active = potentiation above about 30%; note: 0% is about no effect
D1 antag – human D1 dopamine receptor antagonism; AID 504652; HEK293 TREx D1 cells, calcium flux, dopamine EC80; hits give low values; 360,000 compounds, 3.2% hits; P21728; activity change, negative = inhibition, % at 10 µM; in the data active = activity change below about -30%; note: % is set by controls: 0 for no effect and ±100 for the full control effect
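Compound effects on dopamine-evoked calcium signalling were measured in tetracycline-induced HEK293 Trex D1 cells. Dopamine at EC80 followed a 180 s compound pre-read, and fluorescence was tracked kinetically for 180 s more.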
DRD3 antagonist – D3 dopamine receptor (human) antagonism | P35462 | D3R cells, DiscoveRx beta-arrestin luminescence, antagonist mode; hits give low values | max response, negative = inhibition, % | 360,000 compounds, 2.5% hits; in the data active = max response below about -50%; inconclusive = no clear call, values can overlap the other calls; note: % is set by controls: 0 for no effect and ±100 for the full control effect
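Cells expressing the human receptor were seeded at 1500 cells/well, incubated overnight at 37 degrees C in 5% CO2, then exposed to library compounds with dopamine controls for 90 minutes at 37 degrees C before luminescent detection.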
D1 agonist – agonists of human D1 dopamine receptor | P21728 | HEK293 T-REx D1 cells, calcium flux, agonist mode | activation, % at 2 µM | 360,000 compounds, 1% hits | AID 504660; in the data active = activation above about 30%; note: 0% is about no effect
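Inducible HEK293 T-REx D1 cells, force-coupled to calcium signalling, were plated at 4000 cells/well with tetracycline and held overnight at 30 C. After no-wash calcium dye loading, compound-evoked calcium rise over 180 s flagged agonists.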
An asterisk follows results filed as active; u = inconclusive; x = no result given.

SMILES | D3 ag | D1 PAM | D1 antag | DRD3 antagonist | D1 agonist
COc1cc(OC)c(OC)cc1CN1CCCC(C(=O)c2ccccc2SC)C1 (centres undefined) | -7.0 | -5.2 | -1.5 | -60.5* | 3.0
CC1=NN(c2nc(C)cc(C)n2)C(=O)C1CCC(C)C (centres undefined) | -3.4 | -6.6 | -12.3 | -60.0* | 1.3
CCOC(=O)C[N+](C)(C)CCOC1CC2CCC1(C)C2(C)C (centres undefined) | 4.2 | -2.7 | -7.9 | -4.7 | 4.1
Cc1ccc(NC(=O)Cc2sc(C)nc2-c2ccc(C)cc2)cc1 | 0.6 | -11.2 | -34.8* | 13.4 | 1.1
COc1cc(NC(=O)c2cc3cc4ccc(C)cc4nc3o2)cc(OC)c1OC | 21.4 | 7.5 | -10.0 | x | 2.2
CCSc1nn(CC(=O)Nc2cccc(CC)c2)c(N)c1S(=O)(=O)c1ccccc1 | 0.7 | -0.8 | -0.7 | x | 6.8
O=C1CSc2ccc(S(=O)(=O)NCc3ccc(F)cc3)cc2N1 | -0.9 | -8.3 | -1.0 | 26.0 | 5.3
COc1ccc(CNC(=O)Cc2c(C(=O)O)c(C)cn2C)cc1 | 6.8 | 5.5 | -8.5 | x | 2.6
COc1ccc(C(=O)N/N=C(\C)c2ccccn2)cc1OC | -3.8 | -2.5 | -20.1 | -54.1* | 2.7
O=C(COc1ccc(F)cc1)Nc1ccccc1C(=O)OCc1cc(=O)n2nc(C3CC3)sc2n1 | -6.9 | 0.3 | -9.6 | x | 0.5
Cc1cc(C)c(S(=O)(=O)NCCc2sc3nc(-c4ccc(F)cc4)nn3c2C)c(C)c1 | 15.4 | -2.3 | x | x | 6.5
CCN(c1cccc(C)c1)S(=O)(=O)c1ccc(-c2cc(C)no2)s1 | -4.1 | -3.4 | -24.8 | -12.6 | 17.4
COC(=O)c1ccc2c(c1)N(CC(=O)Nc1cccc(C(F)(F)F)c1)C(=O)c1ccccc1S2 | 8.6 | -1.6 | -3.5 | x | 1.1
COc1ccc(-c2oc3ccc(N4CCOCC4)cc3c2C#CC2(O)CCCCC2)cc1 | 84.4* | x | x | 89.9 | x
O=C(COC(=O)Cc1ccc(S(=O)(=O)N2CCOCC2)s1)NCCc1ccccc1 | -8.6 | 0.1 | 3.1 | 6.7 | 1.6
Cc1cc(N2CCCCC2)nc(NCc2ccccc2)n1 | -11.9 | -8.4 | -50.3* | -20.8 | 81.1*
CCc1ccc(CN2CCC(C(=O)Nc3ccc(Oc4ccccc4)nc3)CC2)o1 | -21.0 | -14.4 | -28.4 | -17.5 | 37.4*
Cc1cc(C)cc(N(CCC#N)C(=O)COC(=O)c2ccccc2SCC(=O)N2CCCC2)c1 | 0.0 | -2.5 | -34.2* | -2.7 | 5.7
CSc1ccccc1NC(=O)c1c(Br)cnn1C | 5.7 | 3.0 | -32.7* | 0.0 | 1.4
O=C(Cc1ccccc1)Nc1ccccc1N1CCOCC1 | 4.9 | -7.8 | -1.0 | -52.4* | 3.2
Cc1ccc(NC(=O)c2cccc3cccnc23)cc1 | -3.6 | -7.0 | -31.3* | -7.7 | 0.1
CC(C)(C)c1ccc(C(=O)N2CCC(c3nc4ccccc4o3)CC2)cc1 | -15.8 | -0.8 | -8.3 | x | -0.9
COc1cc(-c2nn3c(Cc4ccccc4)nnc3s2)cc(OC)c1OC | 31.3* | 0.7 | 15.0 | 12.3 | 2.5
O=C(COc1ccc(Cl)cc1)NCCc1csc(-c2ccc(F)cc2)n1 | -7.5 | -3.3 | -19.0 | x | 5.0
Cc1ccc(C(C(=O)NC2CCCC2)N(Cc2ccco2)C(=O)CCC(=O)Nc2cc(C)on2)cc1 (centres undefined) | -5.7 | -5.0 | -31.5* | -27.7 | 2.1
SMILES | D3 ag | D1 PAM | D1 antag | DRD3 antagonist | D1 agonist
CCN1C(=O)c2ccccc2S(=O)(=O)c2ccc(C(=O)NCc3ccccc3Cl)cc21 | -9.6 | -2.9 | -13.5 | x | 11.0
Cc1[nH][nH]c(=O)c1C(c1c(C)[nH][nH]c1=O)c1cn(Cc2ccc(Cl)c(Cl)c2)c2ccccc12 | -19.2 | 0.8 | 12.1 | -29.6 | 0.8
CCCCN(CCCC)CCNC(=O)Cn1nc(CC)n2c(cc3sc(C)cc32)c1=O | -38.1 | -3.0 | 29.9 | x | -0.4
COc1cc2cc(CCCOC(=O)c3cc(OC)c(OC)c(OC)c3)oc(=O)c2cc1OC | 54.6* | x | x | 16.2 | x
Cc1cccc(NC(=O)c2ccc(CN3CC(=O)N4CCCCC4C3=O)cc2)c1C (centres undefined) | -4.9 | -0.6 | 1.5 | x | -0.5
CCOC(=O)Cn1nc(N2CCN(c3ccc(F)cc3)CC2)ccc1=O | 8.0 | -0.8 | 1.6 | x | 3.0
CCN1CCN(/C=N/c2nc3c(s2)CCCC3)CC1 | 0.3 | -4.2 | -4.2 | -75.3* | 4.1
CCc1ccc(C(=O)C(C)OC(=O)c2nn(C)c(=O)c3ccccc23)cc1 (centres undefined) | 2.8 | -8.2 | -15.1 | 3.3 | 34.6*
CCN(CC)CCN1C(=O)/C(=C\c2ccc(Cl)c([N+](=O)[O-])c2)SC1=Nc1ccc(OC)cc1 | -26.1 | -0.7 | -13.0 | -101.9* | 1.0
O=C(/C=C/c1ccncc1)c1ccc2c(c1)OCCO2 | 2.4 | -9.7 | -22.4 | -54.0* | 4.3
CCc1nnc(N/N=C/c2ccccc2F)n1N | -4.8 | -0.4 | 11.8 | -9.9 | 2.7
Cc1cc(Nc2sc(C(=O)c3ccc(F)cc3)c(N)c2C(=O)Nc2ccc(F)cc2)ccc1Cl | 2.3 | -0.7 | 0.6 | x | 27.0
COc1ccc(Nc2cc(C(=O)NCCCN(C)C3CCCCC3)c3ccccc3n2)cc1 | -12.8 | 0.6 | -40.7* | x | 65.3*
COc1cccc(C(c2nnnn2C2CCCCC2)N2CCN(C/C=C/c3ccccc3)CC2)c1OC (centres undefined) | -16.7 | x | x | -118.4* | x
Cc1ccccc1Oc1ccccc1N | 6.0 | -4.5 | -31.5* | 21.9 | -0.4
CCCn1c(SCC(=O)Nc2cc(C)on2)nc2c1c(=O)n(C)c(=O)n2C | -3.0 | x | x | -50.7* | x
OCCNc1nc(N2CCCCC2)nc2ccccc12 | -6.9 | -5.0 | -17.4 | -8.5 | 0.8
O=[N+]([O-])c1ccc(N2CCN(Cc3ccccc3)CC2)s1 | -8.8 | -6.4 | 1.8 | -65.7* | 2.6
Cc1cc(F)ccc1-c1cc(C(=O)NCc2cc(C(F)(F)F)cc(C(F)(F)F)c2)[nH]n1 | -0.1 | x | x | -8.3 | x
O=C(CSc1ccc2nnc(-c3ccccn3)n2n1)Nc1ccccc1 | -5.2 | 3.0 | 2.3 | -20.9 | 5.0
Cc1nc(-n2nc(C)c(CCC(C)C)c2C)sc1C(=O)Nc1ccc(Cl)cc1 | 11.0 | -0.8 | 2.1 | x | -0.4
O=C(CCCCCN1C(=O)CCC1=O)Nc1ncn[nH]1 | 1.0 | -3.6 | 6.4 | -53.3* | 2.8
CCc1ccc(-n2nc3cc(C)c(NC(=O)c4cc(Cl)ccc4OC)cc3n2)cc1 | -6.1 | -4.3 | -14.6 | x | -0.9
CCN1CCN(c2cc(=O)n(Cc3ccc(F)cc3)c(=O)[nH]2)CC1 | 2.6 | -3.5 | 15.7 | -11.6 | 0.7
CCOC(=O)[C@H](CCc1ccccc1)N[C@@H](C)C(=O)N1Cc2cc(OC)c(OC)cc2C[C@H]1C(=O)O | 5.7 | x | x | x | x
CCn1c(C(=O)Nc2ccccc2C(=O)OC)cc2sc(Cl)cc21 | 3.3 | 7.7 | 15.0 | x | 2.6
FC(F)(F)c1cccc(N2CCN(C(=S)NC3CCCC3)CC2)c1 | -14.2 | -10.3 | -17.3 | 0.0 | 1.4
O=C(Nc1ccccc1N1CCOCC1)c1cccnc1 | 7.7 | -10.8 | -79.4* | 5.2 | 0.6
